Sampled rows, rich in hits. Any-hit rate of the full collection: about 11%.
PI5P4Ka inh = PI5P4K alpha (human) kinase inhibition; PI5P4Kalpha enzyme, ADP-Glo luminescence, 60 min; hits give low values; AID 652105; P48426; max response, %; 330,000 tested, 1.2% active; active = max response of -50% or lower; inconclusive = between -30% and -50%; inactive = -30% or higher; also: value at the top dose of about 77 µM
Target sequence (P48426 whole entry, looked up): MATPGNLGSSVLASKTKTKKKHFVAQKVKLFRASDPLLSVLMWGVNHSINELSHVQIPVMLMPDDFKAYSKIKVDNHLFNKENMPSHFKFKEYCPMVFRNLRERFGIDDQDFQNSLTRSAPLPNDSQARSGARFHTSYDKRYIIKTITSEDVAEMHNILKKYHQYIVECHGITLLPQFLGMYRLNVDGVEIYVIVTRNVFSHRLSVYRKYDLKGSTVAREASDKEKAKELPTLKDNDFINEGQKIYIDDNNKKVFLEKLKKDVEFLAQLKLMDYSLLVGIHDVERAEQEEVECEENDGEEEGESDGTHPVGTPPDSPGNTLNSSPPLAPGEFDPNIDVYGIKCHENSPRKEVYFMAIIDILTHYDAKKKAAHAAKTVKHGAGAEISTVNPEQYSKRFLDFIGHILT
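PI5P4Kalpha ADP-Glo assay; 5 microM ATP final; 60 min RT reaction; HEPES pH 7.4/EGTA/CHAPS, 5% DMSO; controls lacking substrate or enzyme; luminescent end-point.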
L3MBTL1 inh = blocks human L3MBTL1. Q9Y468. 230,000 tested, 0.66% active. AID 485360. AlphaScreen L3MBTL1–H3K9me1 peptide binding. Potency, µM (top dose mostly 57.1 µM), usual class: inhibitors; also: nearly all actives have a fitted effect of over 60% in size
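AlphaScreen assay: L3MBTL1 (50 nM final) was preincubated 30 min at room temperature with biotinylated H3(1-15)K9me1 peptide (75 nM final), then 30 min with library compounds; streptavidin donor and nickel chelate acceptor beads (10 ug/mL final) added, 30 min dark.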
G9a block = G9a (human) methyltransferase inhibition; G9a H3K9 monomethylation, AlphaScreen, 2 h; AID 504332; Q96KQ7; Potency, µM (doses to about 102 µM), actives largely listed as inhibitors; 350,000 tested, 8.8% active; also: nearly all actives have a fitted effect of over 75% in size
Target sequence (Q96KQ7 913-1193 limits assumed): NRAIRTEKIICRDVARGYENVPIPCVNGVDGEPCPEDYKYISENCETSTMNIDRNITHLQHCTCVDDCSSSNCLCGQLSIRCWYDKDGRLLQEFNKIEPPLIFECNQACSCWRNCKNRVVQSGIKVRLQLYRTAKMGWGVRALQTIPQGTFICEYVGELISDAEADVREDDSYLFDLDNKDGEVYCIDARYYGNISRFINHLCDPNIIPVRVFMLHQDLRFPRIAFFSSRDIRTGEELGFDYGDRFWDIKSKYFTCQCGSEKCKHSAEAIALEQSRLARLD
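G9a (20 nM) preincubated 15 min RT with compounds, then 500 nM biotinylated H3K9 peptide and 20 uM SAM added; 2 h RT reaction. Monomethyl-H3K9 product detected by AlphaScreen with anti-H3K9me1 antibody, streptavidin donor and anti-rabbit IgG acceptor beads.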
HP1b chromo inh = blocks HP1-beta chromodomain binding to methylated histone tails; P83916; AlphaScreen HP1-beta / biotin-H3K9me3 peptide binding; Potency, µM (doses to about 114 µM), hits mostly inhibitors; 390,000 tested, 0.56% active; AID 540317; also: nearly all actives have a fitted effect of over 70% in size
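HP1-beta protein (50 nM final) preincubated 30 min at room temperature with biotinylated H3(1-18)K9me3 peptide (50 nM) in PBS pH 7.4, 0.01% Tween-20, then compound added for 30 min. AlphaScreen streptavidin donor/nickel chelate acceptor beads (10 ug/mL final), 30 min dark, luminescence read.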
JMJD2A Tudor inh = JMJD2A Tudor domain (human) inhibition; Potency, µM (highest dose often 114 µM), most hits filed as inhibitors; O75164; 390,000 tested, 4.4% active; AlphaScreen JMJD2A-Tudor / H3K4me3 peptide binding; also: nearly all actives have a fitted effect of over 50% in size
BAZ2B block = inhibitors of human BAZ2B bromodomain; Q9UIF8; AlphaScreen BAZ2B-H3K14Ac peptide displacement; Potency, µM (highest dose often 114 µM), actives largely listed as inhibitors; 360,000 tested, 4.4% active; AID 504333; also: nearly all actives have a fitted effect of over 60% in size
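AlphaScreen displacement of biotin-H3(5-23)K14Ac peptide (50 nM final) from BAZ2B (50 nM final) in PBS pH 7.4, 0.01% Tween-20; complex preformed 30 min RT, then compounds (top 110 uM) 30 min RT, beads 20 min dark.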
Hits are given with their value; [ ] = dose if it differs, or a comment. Unless noted, calls follow the shape of the dose curve; as a rule, active = well fitted inhibition curve with a large enough effect; inconclusive = small, poorly fitted or top-dose-only effect; inactive = no such curve, though single readings can be large or run the other way.

For COc1ccc(CNc2nc3nc(C)c(Cl)c(=O)n3[nH]2)cc1 the results were PI5P4Ka inh inactive, L3MBTL1 inh inactive, G9a block 56.2µM, HP1b chromo inh inactive, JMJD2A Tudor inh inactive[11.4 µM] and BAZ2B block inactive.
For CNC(=O)[C@H]1O[C@@H](n2cnc3c(N)ncnc32)[C@H](O)[C@H]1O the results were G9a block 3.16µM.
For O=C(CCC1CCCN(C(=O)C2CCCC2)C1)NCc1ccc(F)c(F)c1 (stereo unspecified) the results were PI5P4Ka inh inactive, L3MBTL1 inh inactive, G9a block inactive[12.7 µM], HP1b chromo inh inactive, JMJD2A Tudor inh inactive and BAZ2B block inactive.
For Cc1ccc(NC(=O)CSCC(=O)N(C)CC(=O)Nc2ccccc2C(F)(F)F)cc1 the results were PI5P4Ka inh inactive, L3MBTL1 inh inactive, G9a block 50.1µM, HP1b chromo inh inactive, JMJD2A Tudor inh inactive and BAZ2B block inactive.
For CCCCn1c(=O)[nH]c(=O)c2c1nc(-c1cc(Br)c(OCC)c(OC)c1)n2C the results were PI5P4Ka inh inactive, G9a block inactive, HP1b chromo inh inactive, JMJD2A Tudor inh inactive and BAZ2B block inactive.
Cc1ccccc1NC(=O)C1c2cccc[n+]2CC(=O)N1Cc1ccc2c(c1)OCO2 (stereo unspecified) was read as PI5P4Ka inh inactive, G9a block 11µM, HP1b chromo inh inactive, JMJD2A Tudor inh inconclusive and BAZ2B block inactive.
CC(=O)C1C(=O)CC(c2ccc(Cl)cc2)CC1=O (stereo unspecified) was read as PI5P4Ka inh inactive, L3MBTL1 inh inactive, G9a block 56µM, HP1b chromo inh inactive, JMJD2A Tudor inh inconclusive and BAZ2B block inactive.
CCc1ccc(NC(=O)C2CCN(c3cc(C)nc4c(-c5ccc(Cl)cc5)c(C)nn34)CC2)cc1 was read as G9a block inactive, HP1b chromo inh inactive, JMJD2A Tudor inh inactive and BAZ2B block inactive.
For CC(=O)N(C)c1ccc(N=Cc2c(O)ccc3ccccc23)cc1 the results were PI5P4Ka inh inactive, L3MBTL1 inh inactive, G9a block 4µM, HP1b chromo inh inactive, JMJD2A Tudor inh inconclusive and BAZ2B block inactive.
`CCOC(=O)c1cccc2c1N[C@@H](c1ccc(F)cc1)[C@H]1CC=C[C@@H]21` gave G9a block 10µM, HP1b chromo inh inconclusive, JMJD2A Tudor inh 39.8µM and BAZ2B block inconclusive.
N#C/C(=C(/O)c1ccc(-c2cccc([N+](=O)[O-])c2)o1)c1nc2ccccc2s1 was read as PI5P4Ka inh -53, G9a block 45µM, HP1b chromo inh inactive, JMJD2A Tudor inh inconclusive and BAZ2B block 45µM.
`COc1ccc(-c2nnc(SCC#N)o2)cc1` gave PI5P4Ka inh inactive, L3MBTL1 inh inactive, G9a block inactive, HP1b chromo inh inactive, JMJD2A Tudor inh inactive and BAZ2B block inactive.
Screening CC(=O)Nc1ccc(SCC(CC(C)C)N2CCN(C)CCC2=O)cc1 (stereo unspecified) returned HP1b chromo inh inactive and JMJD2A Tudor inh inactive.
Screening COc1ccc(NC(=O)C2=C(C)Nc3ncnn3C2c2ccccn2)cc1 (stereo unspecified) returned G9a block inconclusive, HP1b chromo inh inactive, JMJD2A Tudor inh 89.1µM and BAZ2B block inconclusive.
CCn1c(C)c(C)c2cc(C(=O)NCCc3ccco3)ccc21 was read as PI5P4Ka inh inactive, G9a block 50µM, HP1b chromo inh inactive, JMJD2A Tudor inh inconclusive and BAZ2B block inconclusive.
CN(C)c1ccc(S(=O)(=O)NCC(=O)NCCOc2ccccc2F)cc1[N+](=O)[O-] was read as PI5P4Ka inh inactive, L3MBTL1 inh inactive, G9a block 50µM, HP1b chromo inh inactive, JMJD2A Tudor inh inactive and BAZ2B block inactive.
Screening COc1ccccc1C(=O)NCCn1cc(SCc2ccc(C)cc2)c2ccccc21 returned G9a block inactive, HP1b chromo inh inactive, JMJD2A Tudor inh inactive and BAZ2B block inactive.
`Cc1nc2c(c(C)c1CCC(=O)N1CCN(c3ccccc3)CC1)c(=O)n(C)c(=O)n2C` gave G9a block inactive, HP1b chromo inh inactive, JMJD2A Tudor inh inactive and BAZ2B block inactive.
Screening CCN1CCN(S(=O)(=O)c2ccc(Cl)c(C(=O)N(CCc3ccccc3)Cc3ccccc3)c2)CC1 returned PI5P4Ka inh inactive, HP1b chromo inh inactive and JMJD2A Tudor inh inconclusive.
For Cc1cc(C)cc(-n2c(C)cc(/C=N/NC(=O)CSc3ncccn3)c2C)c1 the results were PI5P4Ka inh inactive, L3MBTL1 inh inactive, G9a block 79µM, HP1b chromo inh inconclusive, JMJD2A Tudor inh 79µM and BAZ2B block inconclusive.
CN(C)c1cccc(S(=O)(=O)N2CCN(S(=O)(=O)c3ccc4c(c3)OCCO4)CC2)c1 was read as JMJD2A Tudor inh inactive.
`CCn1c(C)c(C)c2cc(C(=O)NCCc3ccc(C)cc3)ccc21` gave G9a block inconclusive, HP1b chromo inh inactive, JMJD2A Tudor inh inconclusive and BAZ2B block inactive.
For CCOC(=O)/C(C#N)=C/c1cc2ccccc2nc1N1CCOCC1 the results were PI5P4Ka inh inactive, L3MBTL1 inh inactive, G9a block inactive, HP1b chromo inh inactive, JMJD2A Tudor inh inactive and BAZ2B block inactive.
`O=S(=O)(c1cccc(-c2n[nH]c(=S)n2-c2ccccc2Cl)c1)N1CCOCC1` gave PI5P4Ka inh inactive, L3MBTL1 inh inactive, HP1b chromo inh inactive and JMJD2A Tudor inh 22µM.
Screening COc1ccc(/C=N/NC(=O)CC(=O)N/N=C/c2ccc(OC)cc2)cc1 returned PI5P4Ka inh inactive, L3MBTL1 inh inactive, G9a block inactive, HP1b chromo inh inactive, JMJD2A Tudor inh inactive and BAZ2B block inactive.
Screening COCCSc1nnc(NC(=O)C2CC(=O)N(c3ccccc3)C2)s1 (stereo unspecified) returned PI5P4Ka inh inactive, L3MBTL1 inh inactive, G9a block inactive, HP1b chromo inh inactive, JMJD2A Tudor inh inactive and BAZ2B block inactive.
`O=C(NNC(=O)c1cnccn1)c1cccc([N+](=O)[O-])c1` gave L3MBTL1 inh inactive, G9a block 0.56µM, HP1b chromo inh inactive, JMJD2A Tudor inh inactive and BAZ2B block inactive.
`CNC(=O)C1(C(F)(F)F)C/C(=C\Cc2ccccc2)CCCO1` (stereo unspecified) gave HP1b chromo inh inactive and JMJD2A Tudor inh inactive.
`Cc1cc(C)n2nc(SCC(=O)N/N=C/c3ccccn3)nc2n1` gave PI5P4Ka inh inactive, L3MBTL1 inh inactive, G9a block 8.9µM, HP1b chromo inh inactive, JMJD2A Tudor inh 8.9µM and BAZ2B block inactive.
For Cc1ccc(/C=C/S(=O)(=O)NCC(=O)OCC(=O)Nc2ccc(C(N)=O)cc2)cc1 the results were PI5P4Ka inh inactive, L3MBTL1 inh inactive, G9a block 44.7µM, HP1b chromo inh inactive, JMJD2A Tudor inh inactive and BAZ2B block inactive.
For CCOC(=O)c1sc(NC(=O)C2c3ccccc3Oc3ccccc32)c(C#N)c1C the results were G9a block 2.24µM, HP1b chromo inh inactive, JMJD2A Tudor inh inactive and BAZ2B block inactive.

High-throughput results from PubChem.
